The values that follow come from PubChem BioAssay AID743255 (National Center for Advancing Translational Sciences (NCATS), 2014).

In all, about 390,000 compounds went through this assay and about 910 (0.23%) were called active. Another 5% or so got no clear call; they are omitted. The sample holds actives, similar compounds and a random draw of the others, so the mix is not that of the screen. Values without a mark were called inactive. Calls follow the shape of the dose curve; as a rule, active = well fitted inhibition curve with a large enough effect; inconclusive = small, poorly fitted or top-dose-only effect; inactive = no such curve, though single readings can be large or run the other way.
% is scaled to controls: 0 for no effect and ±100 for the full control effect; potency is read from the fitted curve at half-maximal effect.

Chain of Ubiquitin carboxyl-terminal hydrolase 1 (Homo sapiens) (O94782 whole entry, looked up): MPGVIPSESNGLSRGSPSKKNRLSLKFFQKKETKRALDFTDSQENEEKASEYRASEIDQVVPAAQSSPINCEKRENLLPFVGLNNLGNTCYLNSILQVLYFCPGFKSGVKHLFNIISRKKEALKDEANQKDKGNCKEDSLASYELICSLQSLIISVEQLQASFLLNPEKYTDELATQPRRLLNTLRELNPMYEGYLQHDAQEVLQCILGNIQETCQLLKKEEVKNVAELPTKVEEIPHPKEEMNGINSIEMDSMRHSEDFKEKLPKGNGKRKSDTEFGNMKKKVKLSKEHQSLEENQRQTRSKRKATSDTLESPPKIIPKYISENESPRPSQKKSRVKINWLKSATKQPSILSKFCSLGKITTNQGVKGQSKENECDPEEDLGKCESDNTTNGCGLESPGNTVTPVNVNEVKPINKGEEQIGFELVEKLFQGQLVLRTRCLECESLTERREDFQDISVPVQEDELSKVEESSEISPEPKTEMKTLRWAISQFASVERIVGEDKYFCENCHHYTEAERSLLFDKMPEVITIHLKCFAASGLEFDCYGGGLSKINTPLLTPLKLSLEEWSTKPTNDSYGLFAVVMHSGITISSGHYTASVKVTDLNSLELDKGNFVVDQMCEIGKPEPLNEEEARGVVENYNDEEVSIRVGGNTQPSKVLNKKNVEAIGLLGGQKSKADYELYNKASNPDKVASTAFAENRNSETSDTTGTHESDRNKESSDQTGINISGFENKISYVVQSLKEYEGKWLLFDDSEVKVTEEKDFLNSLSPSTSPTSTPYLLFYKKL

This test has as its target Ubiquitin carboxyl-terminal hydrolase 1 (Homo sapiens) (UniProt O94782). Put plainly: Inhibitors of USP1/UAF1: Primary Screen. Also: nearly all actives have a fitted effect of over 60% in size. The settings on record: recombinant USP1/UAF1, Ub-Rhodamine cleavage fluorescence; series mostly up to 57.1 µM; activity change, negative = inhibition: at the top concentration. An excerpt: Deubiquitinating enzymes (DUBs) are a class of enzymes that can cleave isopeptide bond formed between the C-terminal carboxylate of ubiquitin and a lysine side-chain amino group on the target protein. Among them, ubiquitin specific proteases (USPs) constitute the largest DUB family. Human USPs are emerging as promising targets for pharmacological intervention because of their connection to a number of human diseases, including prostate, colon and breast cancer (1, 2), pediatric acute lymphoblastic leukemia (3), and familial cylindromatosis (4). The advantage of inhibiting USPs lies in the potential specificity of therapeutic intervention that can lead to better efficacy and reduce nonspecific side effects. In a collaboration between the University of Delaware and the NIH Chemical Genomics Center, a high-throughput screen assay was developed to screen for USP1/UAF1 inhibitors. This miniaturized assay has a fluorescent read-out and is used to screen the NIH Molecular Libraries Small Molecule Repository (MLSMR) in order to identify a small molecule that inhibits USP1. NIH Chemical Genomics Center [NCGC] NIH Molecular Libraries Probe Centers Network [MLPCN] MLPCN Grant: DA030552 Assay Submitter (PI): Zhihao Zhuang, University of Delaware 1. Priolo, C., et al. (2006) The isopeptidase USP2a protects human prostate cancer from apoptosis. Cancer Res 66, 8625-8632 2. Popov, N., et al. (2007) The ubiquitin-specific protease USP28 is required for MYC stability. Nat Cell Biol 9, 765-774 3. De Pitta, C., et al. (2005) A leukemia-enriched cDNA microarray platform identifies new transcripts with relevance to the biology of pediatric acute lymphoblastic leukemia. Haematologica 90, 890-898 4. Kovalenko, A., et al. (2003) The tumour suppressor CYLD negatively regulates NF-kappaB signalling by deubiquitination. Nature 424, 801-805
3 microliters of reagents (buffer in columns 3 and 4 as negative control and 1nM USP1/UAF1 complex in columns 1, 2, and 5-48) are dispensed into Greiner black solid bottom 1536-well assay plates. Compounds are then transferred via Kalypsys pin tool equipped with 1536-pin array (10nl slotted pins, V&P Scientific, San Diego, CA). Following an incubation step of 15 min at room temperature, 1ul of Ub-Rho substrate (150nM final concentration) is added to initiate the reaction. The plates are immediately centrifuged at 1000 rpm for 15 seconds, and subsequently transferred to a ViewLux high-throughput CCD imager (PerkinElmer) wherein kinetic measurements of fluorescence are acquired using 480 nm excitation/540 nm emission filter set (6 reads every 60 seconds, see Table 1). All reagents are diluted in an assay buffer consisting of 50mM HEPES (pH 7.8), 0.5mM EDTA, 0.1 mg/ml BSA, 1mM TCEP, and 0.01% Tween-20.
With `COc1ccc(NS(=O)(=O)c2ccc(N3CCOCC3)c(NC(=O)c3ccccc3Br)c2)cc1`, the “activity change, negative = inhibition” value was -5.81%.
Consider `O=C(/C=C/c1ccc(N2CCOCC2)cc1)c1ccccc1`, for which the Potency was 25.1 µM (active).
For the compound `CCOc1ccc(OCC)c(NC(=O)c2cc(C)nc3c2c(C)nn3-c2cccc(Cl)c2C)c1`, the “activity change, negative = inhibition” value is -1.64%.
On to `Cc1oc(-c2ccccc2)nc1Cn1c(SCc2cccc(C(F)(F)F)c2)nc2cccnc21`, for which the “activity change, negative = inhibition” value is -31.8%.
On to `COc1cc(/C=C2/C(=O)NN(c3cccc(Cl)c3)C2=O)cc(Br)c1O`, for which the Potency is 28.2 µM (active).
Turning to `Oc1ccc2ccc3cccc[n+]3c2c1`, the Potency was 28.2 µM (active).
On to `COc1cccc(CNC(=O)CCC(=O)N2CC3CCCN3c3ccccc32)c1` (stereo not drawn), for which the “activity change, negative = inhibition” value is 4.94%.
Regarding `O=[N+]([O-])c1ccc(C=Nc2ccc(Cl)cc2Cl)s1`, the Potency was 28.2 µM (active).
Consider `Clc1ccc(CSc2nncn3c2cc2occc23)cc1`, for which the “activity change, negative = inhibition” value is -10.6%.
For the compound `CCc1nc2cccnc2n1-c1ccc(CC(=O)Nc2c(C)cccc2C)cc1`, the “activity change, negative = inhibition” value is 16.9%.
The same measure, in the same setting: in the case of `Cc1ccc(-c2nnc(Nc3ccc(OCC(N)=O)cc3)c3ccccc23)cc1S(=O)(=O)NCC1CCCO1` (stereo not drawn) it was -23.5%.
For the compound `CC(C)(C)OC(=O)N1CCC(c2c(C(=O)NCc3ccccn3)cnn2-c2ccc(F)cc2)CC1`, the “activity change, negative = inhibition” value was 7.78%.
Turning to `CCc1ccccc1NC(=O)c1ccc(F)c(S(=O)(=O)NC2CCCCCC2)c1`, the “activity change, negative = inhibition” value was -12.3%.
For the compound `O=C(CCn1ccc2cc(S(=O)(=O)N3CCCC3)ccc21)NCc1cccc(Cl)c1`, the “activity change, negative = inhibition” value was -0.0195%.
In the case of `CN1C(=O)c2cccc3c(N)ccc(c23)C1=O`, the Potency was 4.47 µM (active).
As to `COc1cccc2c1cc1c(=O)n(CC(=O)N3CCN(c4cccc(Cl)c4)CC3)nc(C)n12`, the “activity change, negative = inhibition” value was 6.97%.
In the case of `COc1ccc(C)cc1N(CC(=O)N1CCC(C)CC1)S(=O)(=O)c1ccc(C)cc1`, the “activity change, negative = inhibition” value was -0.585%.
On to `O=C(CSc1nccn1-c1ccc(F)cc1)Nc1cccc2ccccc12`, for which the “activity change, negative = inhibition” value is -23%.
For the compound `Fc1ccc(Nc2nc(SCc3ccccc3Cl)nc3ccccc23)cc1`, the “activity change, negative = inhibition” value was -24.2%.
Regarding `CCC1CCCCN1Cc1c(O)ccc2c(=O)c(Oc3ccccc3Cl)c(C(F)(F)F)oc12` (stereo not drawn), the “activity change, negative = inhibition” value was -28.3%.
Turning to `O=C(CSc1oc(-c2ccc(F)cc2)nc1S(=O)(=O)c1ccc(Br)cc1)NC1CCCCC1`, the “activity change, negative = inhibition” value is -4.45%.
For `COc1ccc(S(=O)(=O)NCC(c2ccc(N(C)C)cc2)N2CCc3ccccc32)cc1OC` (stereo not drawn), the “activity change, negative = inhibition” value is -19.8%.
Same read-out and setting: in the case of `CCOC(=O)C1CCCN(S(=O)(=O)c2cc(-c3cc(C)no3)ccc2OC)C1` (stereo not drawn) it was -3.56%; in that of `CCCCOc1ccc(C(=O)N2CC(=O)Nc3ccc(Br)cc3C2c2ccc(F)cc2)cc1` (stereo not drawn), -19.8%; in that of `CC(C)(C)OC(=O)N1CCC(c2c(C(=O)NCCc3ccsc3)cnn2-c2ccc(F)cc2F)CC1`, -26.8%.
Take `CCN(CCCNC(=O)c1ccc(Sc2ccc(C)cc2)c(NC(C)=O)c1)c1cccc(C)c1`: the “activity change, negative = inhibition” value is -9.52%.
As for `CCC(C)N1C(=O)S/C(=C/c2ccc(Sc3nc4ccccc4[nH]3)o2)C1=O` (stereo not drawn), the “activity change, negative = inhibition” value was -9.54%.
For the compound `O=C(CCSCc1ccccc1F)N1CCN(c2ccc(Cl)cc2)CC1`, the “activity change, negative = inhibition” value is -7.91%.
The same measure, in the same setting: in the case of `CC(=O)N1c2ccc(S(=O)(=O)N3CCCCCC3)cc2CC1C(=O)NCc1ccccc1C` (stereo not drawn) it was -12.7%; in that of `CCOC(=O)N1CCc2c(sc3c2C(=O)NC(c2ccccc2F)N3)C1` (stereo not drawn), -21.4%; in that of `COc1ccc(CNC(=O)CS(=O)Cc2nc(-c3cccc(C)c3)oc2C)cc1` (stereo not drawn), -17.1%.
Regarding `CCN(c1ncnc2c1cnn2-c1ccc(C)cc1)C1CCCCC1`, the “activity change, negative = inhibition” value was -6.68%.
For `O=C(CC(c1cccs1)N1Cc2ccccc2C1=O)Nc1ccc(F)c(F)c1` (stereo not drawn), the “activity change, negative = inhibition” value was -15.1%.
In the case of `Cc1cc(C)nc(NS(=O)(=O)c2ccc(NC(=O)c3cc(=O)c4ccc(C)c(C)c4o3)cc2)n1`, the “activity change, negative = inhibition” value was -20.7%.
For the compound `CCOC(=O)c1cnc2c(C)cc(C)cc2c1Nc1ccc(N2CCOCC2)cc1`, the “activity change, negative = inhibition” value was -5.54%.
Take `Cc1ccc(S(=O)(=O)/N=C2\C=C(NS(=O)(=O)c3ccc(C)cc3)C(=O)c3ccccc32)cc1`: the Potency is 20 µM (active).
`CCc1ccc(NC(=O)c2cnc3c(-c4ccccc4)c(C)nn3c2C)cc1`: the “activity change, negative = inhibition” value is -11.2%.
As for `COc1cc(OC)c(NC(=O)c2c3c(nn2C)-c2ccccc2SC3)cc1Cl`, the “activity change, negative = inhibition” value is -25.8%.
The same measure, in the same setting: then `COc1ccccc1-c1cc(C(F)(F)F)nc(S(=O)(=O)CCCC(=O)Nc2ccc(F)cc2F)n1`, with -27.7%; and `CC1CCN(S(=O)(=O)c2ccc3c(c2)N(CC(=O)NCc2ccccc2Cl)C(=O)CO3)CC1`, with -20.5%.
Same read-out and setting: in the case of `CCc1ccc2oc(-c3ccc(NC(=O)c4cc5ccccc5o4)cc3)nc2c1` it was 0.213%; in that of `Cc1c(-c2nsc(NC(=O)c3cccc(Cl)c3)n2)nnn1-c1ccccc1C(F)(F)F`, -1.05%.
Same read-out and setting: then `Cc1ccc(NC(=O)NC(C)c2c(-n3cccc3)sc(C)c2C)c(C)c1` (stereo not drawn), with -21.7%.
Consider `CCCCCCc1cc2cc(-c3nnc(-c4ccccc4)o3)c(=O)oc2cc1O`, for which the Potency was 8.91 µM (active).
For the compound `Oc1c(C=Nc2cccc3nsnc23)ccc2ccccc12`, the Potency was 25.1 µM (active).
Same read-out and setting: then `O=C(O)C(c1ccccc1)N1C(=O)/C(=C\c2ccc(-c3cccc(Cl)c3)o2)SC1=S` (stereo not drawn), with 35.5 µM (active).
`Cc1ccc(O)c(NC(=O)c2cc(-c3ccc(F)cc3)no2)c1`: the “activity change, negative = inhibition” value is -11.8%.
As for `CC(NC(=O)c1cc(Sc2ccc(F)cc2F)nc2ccccc12)c1ccccc1` (stereo not drawn), the “activity change, negative = inhibition” value is -9.65%.
